Test results taken from PubChem BioAssay AID1345085 (National Center for Advancing Translational Sciences (NCATS), 2018).
Inconclusive results are not listed. Active and inactive are the calls of the source. Calls come from the whole dose curve; as a rule, active = well fitted cell-killing curve with a large enough effect; inconclusive = small, poorly fitted or top-dose-only effect, or effect the other way; inactive = no such curve, though single readings can be large or run the other way.
Note: nearly all actives have a fitted effect of over 55% in size.
Potency is the fitted concentration of half-maximal effect.

What follows are compounds tested on HeLa (assay: Confirmatory qHTS for gynecologic anti-cancer compounds from libraries of approved drugs and bioactive compounds). Conditions: gynecologic cancer cell panel viability, ATPlite luminescence, 48 h; series mostly up to 57.6 µM.
Procedure, shortened: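 1,000 cells/well; 16 h pre-incubation 37 C, 5% CO2; pin-transferred cpd in DMSO, 11 conc (1:3), 57.5 uM–0.977 nM; 48 h; ATPlite, 15 min RT; luminescence → IC50.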
Cc1ccc(C(=O)Nc2ccc(Oc3cc4cnn(C)c4cc3-c3cn[nH]c3)c(F)c2)c(=O)n1-c1ccc(F)cc1 was tested, and the Potency was 8.63 µM (active). CCc1nc(C(N)=O)c(Nc2ccc(N3CCC(N4CCN(C)CC4)CC3)c(OC)c2)nc1NC1CCOCC1 was tested, and the Potency was 3 µM (active). For COc1cccc2cc(-c3nc(C4CCC(C(=O)O)CC4)n4ncnc(N)c34)[nH]c12 (stereo not drawn), the Potency was 4.85 µM (active).
